# Laboratory results: PubChem BioAssay (Tox21)
# Values without a mark were called inactive. Inconclusive results are not listed. A call without a number means that no potency is given here. Calls of active or inactive are those of the source. Unless noted, calls follow the shape of the dose curve; as a rule, active = well fitted curve in the direction sought with a large enough effect in the repeat runs; inconclusive = weak or mixed curves; inactive = no such curve, though single readings can be large; an effect the other way counts as inactive or inconclusive.
# Columns and labels:
# [1] = qHTS assay to identify small molecule agonists of the estrogen receptor beta (ER-beta) signaling pathway - cell viability counter screen (AID 1259380); also: nearly all actives have a fitted effect of over 30% in size; also: potency is read from the fitted curve at half-maximal effect
# In short: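 Luminescence read-out (CellTiter-Glo, 30 min, room temp) taken in the same wells as the beta-lactamase reporter assay; ER-beta-UAS-bla HEK293T cells exposed to DMSO-dissolved compounds for 16 hr at 37C in 2% charcoal-stripped FBS medium.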
# [2] = qHTS assay to identify small molecule antagonists of the estrogen receptor beta (ER-beta) signaling pathway - cell viability counter screen (AID 1259382); also: nearly all actives have a fitted effect of over 55% in size; also: potency is read from the fitted curve at half-maximal effect;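 as to activity change, negative = cytotoxicity: HEK293T cells carrying ER-beta-UAS-bla reporter stimulated with estradiol; series mostly up to about 92 µM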
# In short: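 Luminescent ATP read-out (CellTiter-Glo, 30 min, RT) taken in the same wells as the bla reporter assay. HEK293T ER-beta-UAS-bla cells in 2% charcoal-stripped FBS were exposed to compounds with 1nM E2 for 16 hr at 37C.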
# [3] = target: Estrogen receptor (Homo sapiens) (UniProt P03372); test: qHTS assay to identify small molecule agonists of the estrogen receptor alpha (ER-alpha) signaling pathway in the presence of an antagonist (AID 1259383; calls by dose curve; also: top concentration of the series differs between compounds; nearly all actives have a fitted effect of over 15% in size)
# Sequence of Estrogen receptor (Homo sapiens) (P03372 whole entry, looked up): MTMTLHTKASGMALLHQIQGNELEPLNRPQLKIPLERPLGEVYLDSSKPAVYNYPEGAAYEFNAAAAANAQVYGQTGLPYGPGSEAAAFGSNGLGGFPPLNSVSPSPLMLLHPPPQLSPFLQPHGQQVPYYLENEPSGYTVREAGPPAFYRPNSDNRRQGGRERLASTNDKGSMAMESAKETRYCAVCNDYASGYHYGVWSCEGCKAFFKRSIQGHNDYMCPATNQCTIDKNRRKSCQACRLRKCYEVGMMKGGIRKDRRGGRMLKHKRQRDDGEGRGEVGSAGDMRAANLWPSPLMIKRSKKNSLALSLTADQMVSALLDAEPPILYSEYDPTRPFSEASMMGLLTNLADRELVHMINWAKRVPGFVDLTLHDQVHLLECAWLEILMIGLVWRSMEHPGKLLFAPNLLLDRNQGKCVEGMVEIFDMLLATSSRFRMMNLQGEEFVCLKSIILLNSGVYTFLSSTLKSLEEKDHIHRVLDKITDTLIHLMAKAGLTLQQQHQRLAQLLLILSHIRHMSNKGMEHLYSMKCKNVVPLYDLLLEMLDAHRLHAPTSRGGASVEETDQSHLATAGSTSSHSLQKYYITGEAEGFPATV
# In short: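 Luciferase luminescence (ONE-Glo, 30min at room temperature) measured in VM7Luc4E2 cells after 22hr compound exposure at 15 concentrations, with 10.0nM ICI-182,780 final present; cells express endogenous ER-alpha and carry four EREs upstream of luciferase.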
# [4] = qHTS assay to identify small molecule agonists or antagonists of the thyroid stimulating hormone receptor (TSHR) signaling pathway - wild type cell line counter screen (AID 1259384; calls by dose curve)
# In short: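 Wild-type Hek293 cells, 800/well, 18 h at 37C, then compound with Ro20-1724 for 30 min RT. cAMP by HTRF (cAMP-d2/anti-cAMP cryptate), 1 h RT, fluorescence read. 15 concentrations, triplicates.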
# [5] = target: Thyrotropin receptor (Homo sapiens) (UniProt P16473); test: qHTS assay to identify small molecule antagonists of the thyroid stimulating hormone receptor (TSHR) signaling pathway (AID 1259385; calls by dose curve; also: nearly all actives have a fitted effect of over 20% in size; also: potency is read from the fitted curve at half-maximal effect)
# Sequence of Thyrotropin receptor (Homo sapiens) (P16473 whole entry, looked up): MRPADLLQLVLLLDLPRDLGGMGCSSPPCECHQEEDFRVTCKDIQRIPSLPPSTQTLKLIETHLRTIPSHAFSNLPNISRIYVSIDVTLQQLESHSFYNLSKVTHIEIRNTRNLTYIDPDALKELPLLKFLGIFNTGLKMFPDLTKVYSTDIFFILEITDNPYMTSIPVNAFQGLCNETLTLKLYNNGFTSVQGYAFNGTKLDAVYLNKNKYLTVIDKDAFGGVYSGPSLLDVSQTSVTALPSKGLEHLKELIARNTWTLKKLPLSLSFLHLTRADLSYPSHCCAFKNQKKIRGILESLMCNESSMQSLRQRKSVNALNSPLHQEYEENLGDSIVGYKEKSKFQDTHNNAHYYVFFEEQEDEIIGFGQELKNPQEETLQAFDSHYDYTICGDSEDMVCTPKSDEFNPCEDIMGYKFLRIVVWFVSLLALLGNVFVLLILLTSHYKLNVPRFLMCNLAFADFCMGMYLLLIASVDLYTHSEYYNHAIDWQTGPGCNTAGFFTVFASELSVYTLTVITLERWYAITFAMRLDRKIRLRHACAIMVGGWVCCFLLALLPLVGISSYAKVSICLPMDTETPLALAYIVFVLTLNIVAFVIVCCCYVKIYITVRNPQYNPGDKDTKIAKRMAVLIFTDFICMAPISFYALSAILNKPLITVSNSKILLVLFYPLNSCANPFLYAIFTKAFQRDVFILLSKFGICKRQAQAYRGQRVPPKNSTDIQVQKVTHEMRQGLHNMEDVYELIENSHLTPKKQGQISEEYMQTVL
# In short: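 TSHR-HEK293 cells (800/well) plated 18 h, then compounds with Ro20-1724 and TSH at 1.5 ng/mL final, 30 min at room temperature. cAMP quantified by HTRF (cAMP-d2/anti-cAMP-cryptate, 1 h); 15 concentrations in triplicate.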
# [6] = target: Progesterone receptor (Homo sapiens) (UniProt P06401); test: qHTS assay to identify small molecule agonists of the progesterone receptor (PR) signaling pathway (AID 1346784; calls by dose curve; also: nearly all actives have a fitted effect of over 30% in size)
# Sequence of Progesterone receptor (Homo sapiens) (P06401 whole entry, looked up): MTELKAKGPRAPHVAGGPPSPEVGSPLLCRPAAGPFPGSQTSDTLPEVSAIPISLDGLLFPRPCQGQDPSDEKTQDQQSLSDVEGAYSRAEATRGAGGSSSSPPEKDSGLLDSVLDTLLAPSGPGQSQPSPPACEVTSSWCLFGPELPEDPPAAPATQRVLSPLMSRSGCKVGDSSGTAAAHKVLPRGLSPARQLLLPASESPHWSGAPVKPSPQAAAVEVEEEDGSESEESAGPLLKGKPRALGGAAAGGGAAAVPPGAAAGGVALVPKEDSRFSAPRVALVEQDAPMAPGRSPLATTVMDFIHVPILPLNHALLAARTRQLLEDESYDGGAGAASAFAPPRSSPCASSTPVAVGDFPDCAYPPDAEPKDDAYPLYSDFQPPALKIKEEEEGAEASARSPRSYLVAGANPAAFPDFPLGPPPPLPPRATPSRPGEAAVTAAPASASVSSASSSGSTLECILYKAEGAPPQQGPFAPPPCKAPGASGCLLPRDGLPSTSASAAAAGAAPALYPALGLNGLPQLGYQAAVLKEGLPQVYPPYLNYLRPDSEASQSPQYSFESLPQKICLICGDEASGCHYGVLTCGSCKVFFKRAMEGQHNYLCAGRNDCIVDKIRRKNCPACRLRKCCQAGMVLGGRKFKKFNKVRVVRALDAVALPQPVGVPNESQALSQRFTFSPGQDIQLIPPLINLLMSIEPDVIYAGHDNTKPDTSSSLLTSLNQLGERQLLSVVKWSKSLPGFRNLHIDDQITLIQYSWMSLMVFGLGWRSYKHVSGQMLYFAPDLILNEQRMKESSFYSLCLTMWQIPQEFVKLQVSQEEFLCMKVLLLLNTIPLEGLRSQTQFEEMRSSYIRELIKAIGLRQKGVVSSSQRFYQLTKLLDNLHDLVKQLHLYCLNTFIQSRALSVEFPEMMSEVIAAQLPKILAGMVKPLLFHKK
# In short: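 Beta-lactamase reporter read-out: after 16 hr compound treatment at 37C and a further 2 hr at room temperature with LiveBLAzer B/G FRET substrate, fluorescence was measured in PR-UAS-bla HEK 293T cells grown in 2% charcoal-stripped serum.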
# [7] = target: Progesterone receptor (Homo sapiens) (UniProt P06401); test: qHTS assay to identify small molecule antagonists of the progesterone receptor (PR) signaling pathway (AID 1346795; active = well fitted inhibition curve with a large enough effect in the signal ratio in the repeat runs, not every such curve was filed as active; the % refers to the signal ratio; also: potency is read from the fitted curve at half-maximal effect)
# In short: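 Read-out is fluorescence from the LiveBLAzer B/G FRET substrate, cleaved by a UAS-controlled beta-lactamase in PR-UAS-bla HEK293T cells after 16 hr exposure to compound plus 1 nM promegestone (final), followed by 2 hr at room temperature.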
# [8] = qHTS assay to identify small molecule antagonists of the progesterone receptor (PR) signaling pathway - cell viability counter screen (AID 1346798); also: nearly all actives have a fitted effect of over 50% in size; also: potency is read from the fitted curve at half-maximal effect;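 as to activity change, negative = cytotoxicity: HEK293T PR-UAS-bla cells stimulated with the agonist R5020; series mostly up to about 92 µM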
# In short: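 HEK293T PR-UAS-bla, 2% charcoal-stripped FBS; 4 hr pre-plate; cpd + R5020, 16 h 37C; LiveBLAzer read first; then CellTiter-Glo 30 min RT, luminescence.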
# [9] = qHTS assay to identify small molecule agonists of the estrogen receptor alpha (ER-alpha) signaling pathway in the presence of an antagonist - cell viability counter screen (AID 1259386);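 also: cells exposed to compounds for 22 h at 37 °C before the viability read; nearly all actives have a fitted effect of over 30% in size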; also: potency is read from the fitted curve at half-maximal effect; as to activity change, negative = cytotoxicity: series mostly up to about 92 µM
# In short: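 Read-out: CellTiter-Fluor fluorescence after 1hr reagent incubation, measured in the same wells as the luciferase readout. VM7Luc4E2 cells were exposed to 15 compound concentrations with 10.0nM ICI-182,780 for 22hr at 37C.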
compound,measurement,setting,value
[Cl][Dy]([Cl])[Cl],Potency,[1],inactive
same,Potency,[2],inactive
same,Potency,[3],inactive
same,Potency,[4],inactive
same,Potency,[5],inactive
same,outcome,[6],inactive
CO[Si](OC)(c1ccccc1)c1ccccc1,Potency,[1],inactive
same,Potency,[2],inactive
same,Potency,[3],inactive
same,Potency,[4],inactive
same,Potency,[5],inactive
same,outcome,[6],inactive
Nc1cc([N+](=O)[O-])cc(Cl)c1O,Potency,[1],inactive
same,Potency,[2],inactive
same,Potency,[3],inactive
same,outcome,[6],inactive
same,Potency,[7],inactive
same,Potency,[8],inactive
CCOC(=O)[C@H](C)O,Potency,[1],inactive
same,Potency,[2],inactive
same,Potency,[3],inactive
same,Potency,[9],inactive
same,outcome,[6],inactive
same,Potency,[7],inactive
same,Potency,[8],inactive
CC1=C(/C=C/C(C)=C/C=C/C(C)=C\C(=O)O)C(C)(C)CCC1,Potency,[1],9.72 µM (active)
same,Potency,[2],inactive
same,Potency,[3],inactive
same,Potency,[9],inactive
same,outcome,[6],inactive
same,Potency,[7],inactive
CCCC(C)C=O (stereo not given),Potency,[1],inactive
same,Potency,[2],inactive
same,Potency,[3],inactive
same,Potency,[5],inactive
same,Potency,[9],inactive
same,outcome,[6],inactive
same,Potency,[7],inactive
same,Potency,[8],inactive
Oc1ccc(C2(c3ccc(O)c(C4CCCCC4)c3)CCCCC2)cc1C1CCCCC1,Potency,[1],19.3 µM (active)
same,Potency,[2],27.3 µM (active)
same,Potency,[3],inactive
same,Potency,[4],inactive
same,Potency,[8],43.3 µM (active)
Oc1cccc2c(O)cccc12,Potency,[1],61.1 µM (active)
same,Potency,[2],61.1 µM (active)
same,Potency,[3],inactive
same,Potency,[9],inactive
same,outcome,[6],inactive
same,Potency,[7],48.6 µM (active)
same,Potency,[8],inactive
NC(=O)c1ccccc1Cl,Potency,[1],inactive
same,Potency,[2],inactive
same,Potency,[3],inactive
same,outcome,[6],inactive
same,Potency,[7],inactive
same,Potency,[8],inactive
O=C1OC(O)C(C(Cl)Cl)=C1Cl (stereo not given),Potency,[1],19.9 µM (active)
same,Potency,[2],inactive
same,Potency,[3],inactive
same,Potency,[5],inactive
same,Potency,[9],inactive
CC(=O)Nc1ccc(N=Nc2cc(C)ccc2O)cc1,Potency,[1],inactive
same,Potency,[2],inactive
same,Potency,[3],inactive
same,Potency,[9],15.4 µM (active)
same,outcome,[6],inactive
same,Potency,[7],48.6 µM (active)
same,Potency,[8],inactive
NC(=O)C1CO1 (stereo not given),Potency,[1],inactive
same,Potency,[2],inactive
same,Potency,[3],inactive
same,Potency,[5],inactive
same,Potency,[9],inactive
same,outcome,[6],inactive
same,Potency,[7],inactive
same,Potency,[8],inactive
O=C1C=CC(=O)N1c1cccc(N2C(=O)C=CC2=O)c1,Potency,[1],61.1 µM (active)
same,Potency,[2],68.6 µM (active)
same,Potency,[3],inactive
same,Potency,[5],21.7 µM (active)
[Cl][Sc]([Cl])[Cl],Potency,[1],inactive
same,Potency,[2],inactive
same,Potency,[3],inactive
same,Potency,[4],inactive
same,Potency,[5],inactive
same,outcome,[6],inactive
same,Potency,[7],inactive
same,Potency,[8],inactive
C=CC(=O)OCCOC1C2CCC1C1CC=CC12 (stereo not given),"activity change, negative = cytotoxicity",[1],-0.168% [at 19 µM]
same,"activity change, negative = cytotoxicity",[2],2.85% [at 19 µM]
same,cAMP activity change,[4],"-2.01% [at 18.9 µM, stronger effect = higher value]"
same,"activity change, negative = inhibition",[5],6.1% [at 19 µM]
same,"activity change, negative = cytotoxicity",[9],0.411% [at 19 µM]
same,"activity change, negative = cytotoxicity",[8],13.6% [at 18.9 µM]
